# Screening data deposited in PubChem by National Center for Advancing Translational Sciences (NCATS).
# FH mod – Identification of activators of human fumarate hydratase by quantitative high-throughput screening. Fumarate hydratase, mitochondrial (Homo sapiens), P07954. FH coupled MDH/diaphorase resazurin fluorescence, 15 min. Potency, µM (series often up to 79.9 µM), inactives show at the highest dose activity change, negative = inhibition, usual class: inhibitors. hit rate 0.22% among 54,000; further: potency means the concentration at half of the fitted maximal effect; on the % scale 0 is the no-effect control and ±100 the full control effect; the screen sought activators but most active calls are inhibition curves; nearly all actives have a fitted effect of over 45% in size
# NTMT1 inh – inhibitors of human N-terminal methyltransferase NTMT1. hit rate 2.5% among 59,000. NTMT1 MTase-Glo SAH luminescence, purified enzyme. Potency, µM (doses to about 114 µM), for the others: at the highest dose activity change, negative = inhibition, hits mostly inhibitors. Q9BV86. AID 1645870;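 further: potency means the concentration at half of the fitted maximal effect; plate controls were DMSO vehicle for no effect and no enzyme for full effect; nearly all actives have a fitted effect of over 65% in size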
# GALC G270D act – enhancers of human galactocerebrosidase G270D mutant activity in cells; P54803; 145M-Twi-hGALC-G270D cells (Twitcher mouse brain line with human GALC G270D), HMU-beta-Gal fluorescence, 48 h; Potency, µM (titrated, usually from 57.5 µM), usual class: activators; hit rate 0.1% among 45,000; further: potency means the concentration at half of the fitted maximal effect; 0% is about no effect; nearly all actives have a fitted effect of over 65% in size
# Target sequence (P54803 whole entry G286D): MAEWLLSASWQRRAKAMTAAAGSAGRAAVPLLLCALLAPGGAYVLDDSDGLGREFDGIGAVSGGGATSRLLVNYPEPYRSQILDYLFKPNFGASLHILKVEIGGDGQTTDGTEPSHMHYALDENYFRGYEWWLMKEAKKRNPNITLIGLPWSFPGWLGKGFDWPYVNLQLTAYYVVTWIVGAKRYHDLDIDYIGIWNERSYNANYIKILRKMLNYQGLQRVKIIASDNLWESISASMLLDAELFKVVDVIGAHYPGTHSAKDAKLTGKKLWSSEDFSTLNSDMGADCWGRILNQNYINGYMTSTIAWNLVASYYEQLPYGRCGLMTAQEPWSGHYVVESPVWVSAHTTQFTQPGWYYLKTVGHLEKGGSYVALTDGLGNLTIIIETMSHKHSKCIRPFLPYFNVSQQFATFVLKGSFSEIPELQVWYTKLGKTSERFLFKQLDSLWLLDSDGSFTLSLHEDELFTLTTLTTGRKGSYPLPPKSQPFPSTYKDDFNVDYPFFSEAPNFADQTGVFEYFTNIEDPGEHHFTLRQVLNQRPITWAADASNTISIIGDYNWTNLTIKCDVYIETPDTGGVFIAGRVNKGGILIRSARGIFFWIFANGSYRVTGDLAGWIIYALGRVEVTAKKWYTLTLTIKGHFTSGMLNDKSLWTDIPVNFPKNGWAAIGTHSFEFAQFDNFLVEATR
#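 Fluorogenic HMU-b-Gal hydrolysis (0.1 mM final, pH 5.2 citrate-phosphate with 1 mg/mL sodium taurocholate; carbonate stop buffer) measures mutant GALC activity after compound treatment of live 145M-Twi Twitcher brain cells stably carrying human GALC-G270D, with wild-type GALC line alongside; activation sought.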
# p53null 39C kill – selectivity test: cytotoxicity in p53 null cells, nonpermissive temperature. hit rate 0.97% among 55,000. H1299 p53-null (neo) cells, 39C, ATPlite viability, 24 h. Potency, µM (series often up to 46.1 µM), for inactives: top-dose activity, negative = cell killing, hits mostly cytotoxic;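 further: potency means the concentration at half of the fitted maximal effect; 0% = DMSO only and -100% = full killing by 100 µM tamoxifen; nearly all actives have a fitted effect of over 50% in size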
#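 ATP-luminescence viability readout (ATPlite, 20 min RT) after 24 hr compound treatment at 39C of H1299-neo or H1299-p53A138V cells; titration up to 46 uM; normalized to DMSO and 100 uM tamoxifen; Hill-fit AC50.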
# DRV1 agonist – activates human resolvin D1 receptor GPR32; CHO-K1 GPR32 beta-arrestin PathHunter luminescence, 90 min; zero percent set by DMSO-only wells; hit rate 2.5% among 48,000; activation, % at 76.9 µM; O75388;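 active means activation of at least 60% and not above a set upper limit, about 1 call in 100 departs from these limits; inconclusive means activation of 40% to 60%, or above that upper limit; inactive means activation under 40%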; further: 0% is about no effect
#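 Agonism was scored as beta-arrestin recruitment to ProLink-fused GPR32 in stably transfected CHO-K1 cells, giving a chemiluminescent beta-Gal signal; compounds were incubated 90 min at 37 °C.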
# p53null 32C tox – p53 null cell cytotoxicity, permissive temperature; Potency, µM (titrated, usually from 46.1 µM), without a hit: top-dose activity change, negative = cytotoxicity, usual class: cytotoxic; H1299-neo p53 null cells, ATP luminescence, 24 h, 32C; hit rate 0.62% among 55,000;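 further: potency means the concentration at half of the fitted maximal effect; 0% = DMSO only and -100% = full killing by 100 µM tamoxifen; nearly all actives have a fitted effect of over 55% in size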
#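 AC50 values derive from Hill modelling of qHTS concentration-response data (up to 46 uM) in H1299-neo cells. Cells were treated 24 h at 32C following overnight attachment at 37C; viability was read as cellular ATP.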
# Numbers without * were called inactive; i = inactive; ? = inconclusive; . = no result given; ! = a repeat was not active; [ ] = dose if it differs, or a comment. A selection: hits, their analogues and other compounds. The true share with any hit is near 3.9%. Unless noted, the call rests on the fitted dose curve; in most records, active means well fitted curve in the direction sought with a large enough effect; inconclusive means small, poorly fitted or top-dose-only effect, or another doubt; inactive means no such curve, though single readings can be large; an effect the other way counts as inactive or inconclusive.
SMILES,FH mod,NTMT1 inh,GALC G270D act,p53null 39C kill,DRV1 agonist,p53null 32C tox
Cc1ccc(C(C)(C)C)c(OCC(=O)NCCc2nc3ccccc3[nH]2)c1,-0.9%,1.2%,i,-17.1%,61.3*,-12.2%
CCN(CC)Cc1cccc(/C=C/c2nc3ccc(F)cc3c(=O)n2-c2ccccc2Cl)n1,-0.6%,1.6%[57.5 µM],.,.,.,.
O=C1Nc2ccccc2Oc2cc(Oc3cccc(Cl)c3)ccc21,1.0%,11.2%,i,?,91.3*,-20.5%
O=C(NCc1cccc(F)c1)c1ccc(NC(=O)c2nsc3ccccc23)cc1,-6.5%,44.7µM*,i,10µM*,-12.1,?
N#Cc1ccc(NS(=O)(=O)c2ccc(NC(=O)Cc3ccc(Cl)c(Cl)c3)cc2)cc1,.,4.0%,.,.,.,.
COc1cc(O)c(C(CC(=O)N2CC(C)CC(C)C2)c2ccc(C)cc2)c(OC)c1 (stereo not drawn),.,9.4%,.,.,.,.
C=C(C)[C@H]1C[C@@H](O)C(=C)CC[C@@H](O)C(=C)[C@@H](O)C1,-1.6%,16.1%[57.5 µM],.,.,.,.
CCN(CC)CCCCn1c(-c2ccccc2)nc2c(NCc3ccccc3)nc(C)nc21,.,89.1µM*,.,.,.,.
COC(=O)C1=COC(O[C@@H]2O[C@H](CO)[C@@H](O)[C@H](O)[C@H]2O)/C(=C\COC(=O)/C=C/c2ccccc2)C1CC(=O)OCCc1ccc(O)cc1 (stereo partly drawn),-4.3%[20.6 µM],6.6%[12.6 µM],.,.,.,.
Cc1ccc(C2CC(=O)Nc3cc4c(cc32)OCCO4)cc1 (stereo not drawn),2.4%,-9.9%,i,9.7%,62.4*,5.3%
C=C1CCC2C(C)(C)CC(O)CC2(C)C1CCC(C)CC(=O)O (stereo not drawn),2.8%[53.3 µM],6.3%[29.8 µM],.,.,.,.
O=C(Nc1nnc(-c2cc(Cl)ccc2Cl)o1)c1ccc2c(c1)OCCO2,16.2%,4.4%,i,-41.0%,-2.3,-4.7%
COc1ccc(C)cc1NC(=O)c1nnn(CC(=O)Nc2c(C)cccc2C)c1N,-1.2%,-17.9%,i,-8.6%,1.6,8.7%
Cc1ccc(Cl)cc1N1CCN(S(=O)(=O)c2ccc3c(c2)C(C(C)C)C(=O)N3)CC1 (stereo not drawn),-27.2%,1.6%,i,40.6%,?,41.4%
CCc1ccc(-c2nc(CSCC(=O)NCc3ccc(C)cc3)c(C)o2)cc1,-29.2%,-0.1%,i,26.6%,-26.2,-7.1%
Cc1ccc(NC(=O)c2nnn(Cc3cccc(C(F)(F)F)c3)c2N)c(C)c1,13.7%,5.7%,i,37.0%,93.4*,-2.7%
CCC(C(=O)NC1CCCCC1)n1c(SCc2cccc(F)c2)nc2ccncc21 (stereo not drawn),-10.5%,7.2%,i,-24.4%,-1.6,10.6%
COc1cc2nccc(Oc3ccc(NC(=O)c4cn(C(C)C)c(=O)n(-c5ccc(F)cc5)c4=O)cc3F)c2cc1OC,.,22.3%,.,.,.,.
CCN1CCN(CCCNC(=O)c2cc3c(s2)-c2ccccc2OC3)CC1,-0.4%,?,i,?,-3.1,4.8%
CCCCCCCCCCCC[N+](C)(C)Cc1ccccc1,-1.8%[53.3 µM],?,i,.,-16.2,.
CC(=O)N1CCN(c2ccc(NC(=O)Cc3cnc(-c4ccnc(F)c4)c(C)c3)nc2)CC1,.,17.0%,.,.,.,.
COc1ccc(CCNC(=O)CCc2c(C)c3cc4c(C)coc4c(C)c3oc2=O)cc1OC,-6.4%,89.1µM*,i,-1.8%,-9.3,-14.2%
CCc1cccc(CC)c1NC(=O)c1cc(S(=O)(=O)N2CCc3ccccc32)cn1C,7.2%,14.4%,i,22.4%,20.0,43.9%
O=C(Nc1ccc(C(=O)N2CCCCC2)cc1)c1nsc2ccccc12,-18.2%,14.1µM*,i,3.98µM*,11.0,3.98µM*
C#Cc1cccc(Nc2ncnc3cc(OC)c(OC)cc23)c1,2.3%,-9.8%,.,.,.,.
SMILES,FH mod,NTMT1 inh,GALC G270D act,p53null 39C kill,DRV1 agonist,p53null 32C tox
Fc1cccc(NCc2cccn2-c2nnc(N3CCOCC3)s2)c1,-10.3%,-2.7%,i,-8.3%,66.3*,-10.6%
CCOC(=O)C1=C(C)NC(C)=C(C(=O)OC)C1c1cccc(Cl)c1Cl (stereo not drawn),?,37.6%[57.5 µM],i,.,109.5*!,.
COc1cccc(CNS(=O)(=O)c2ccc3c(c2)C(C(C)C)C(=O)N3)c1 (stereo not drawn),-4.6%,8.1%,i,3.0%,75.8*,6.0%
CCOc1ccc(NC(=O)c2ccccc2O)cc1,.,.,.,7.94µM*,.,7.08µM*
Cc1nc2nncn2c(NCc2ccc(Cl)cc2)c1C,-6.7%,6.4%,i,-22.0%,76.3*,9.3%
CCOc1cccc(C2CC(=O)Nc3cc4c(cc32)OCCO4)c1 (stereo not drawn),-8.9%,-3.3%,i,7.4%,-6.1,27.2%
Cc1cc(O[C@@H](CCC(F)(F)F)c2ccc(C(=O)NCCC(=O)O)cc2)cc(C)c1-c1ccc(C(C)(C)C)cc1,.,31.6µM*,.,.,.,.
CCN(C(=O)c1cc(S(=O)(=O)N2CCc3ccccc32)cn1C)c1cccc(C)c1,-32.3%,89.1µM*,i,70.0%,-26.3,46.4%
COc1cc(-c2nc3ccc(Cl)cn3c2Nc2ccc3c(c2)OCO3)ccc1O,?,?,i,30.4%,-11.5,54.1%
CCc1ccc(Sc2cc(C(=O)NCCCN3CCCC(C)C3)c3ccccc3n2)cc1 (stereo not drawn),2.5%,-13.9%,i,13.5%,88.0*,3.4%
Cc1ccc(NC(=O)Nc2cn(C)c(=O)c3ccccc23)c(Cl)c1,28.2µM*[activator],11.7%,i,-2.1%,-54.1,-5.6%
O=C(COc1ccccc1F)Nc1ccc2nc(SCCOc3ccccc3)sc2c1,1.8%,10.9%,i,-10.2%,98.9*,-8.2%
CCOC(=O)c1cccc(NC(=O)c2ccc3c(c2)nnn3CC)c1,-19.7%,?,i,10.9%,61.4*,-8.4%
CCc1ccccc1-n1nnc(-c2nsc(NC(=O)c3ccc(C)c(C)c3)n2)c1C,-4.6%,13.7%,i,43.1%,71.8*,41.4%
Cc1cccc(NS(=O)(=O)c2ccc(-n3cccn3)cc2)c1C,-11.7%,?,i,8.0%,72.6*,-3.3%
Cc1ccc(NC(=O)N2CCC(c3ccccc3)C2)cc1C (stereo not drawn),-2.5%,7.1%,i,?,-6.3,?
Cc1ccc(C)c(Nc2nn3c(=O)c4ccc(C(=O)NCCc5ccccc5)cc4nc3s2)c1,-1.5%,-5.8%,i,-15.5%,74.1*,-8.9%
